# According to PubChem BioAssay AID687014 (The Scripps Research Institute Molecular Screening Center, 2013):
# About 6,800 (1.8%) of roughly 370,000 compounds were called active.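 Rule for the calls: active = activation above a cutoff set at the mean of all screened compounds plus 3 SD (cut at about 10% in these data); inactive = the rest.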 For the sample, actives were picked, then their nearest neighbours and some compounds at random.
# Test system: Nuclear hormone receptor DAF-12 (Heterodera glycines), GAL4 fusion
# Assay: hgDAF-12 GAL4 fusion reporter activation – cell-based, luminescence, HEK293, UAS-luciferase, primary screen (AID 687014);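 note: 0% = DMSO wells and 100% = sodium butyrate wells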
# Conditions: HEK293 GAL4-hgDAF12 UAS-luciferase reporter, agonist luminescence; at 6.8 µM; stronger effect = higher value; normalized to butyrate control
row,SMILES,activation
1,COc1ccc(/C=C2\N=C3CCCN3C2=O)cc1,13% (active)
2,COC(=O)C(NC(C)=O)(Nc1nc2c(s1)CCCC2)C(F)(F)F (stereo not drawn),-0.75% (inactive)
3,C/C(=N\NC(=O)CSc1nc2ccccc2c(=O)n1-c1ccccc1C)c1cccs1,-2.57% (inactive)
4,c1ccc2[nH]c(-c3nc4ccccc4[nH]3)nc2c1,11.8% (active)
5,O=C(CSc1nc2sc3c(c2c(=O)n1-c1ccccc1)CCCC3)NN=Cc1ccc(OCc2ccccc2)cc1,4.38% (inactive)
6,Cc1ccc2cc(/C=N/Nc3ccc(C(=O)O)cc3)c(Cl)nc2c1,11.9% (active)
7,CCOc1ccc(-n2c(SCC(=O)Nc3cc(C)c(NC(=O)c4ccccc4)cc3OC)nnc2-c2cccs2)cc1,7.81% (inactive)
8,C[C@@H]1ON(C)[C@H]2C[C@H]3c4cc(N5CCOCC5)ccc4CCN3C[C@@H]12,-4.54% (inactive)
9,C/C(=N/O)c1ccc(N2C(=O)C3C4C=CC(C3C2=O)C2C3C(=O)N(c5ccc(/C(C)=N/O)cc5)C(=O)C3C42)cc1 (stereo not drawn),-2.43% (inactive)
10,O=C(CP(=O)(c1ccccc1)c1ccccc1)N1CCOCC1,1.84% (inactive)
11,O=C(C1CCCN1S(=O)(=O)c1ccccc1)N1CCc2ccccc2C1 (stereo not drawn),-1.43% (inactive)
12,Cc1cccc(CN2CCN(C3CN(Cc4cn(Cc5cc(C)cc(C)c5)nn4)S(=O)(=O)C3)CC2)c1 (stereo not drawn),-3.8% (inactive)
13,COC(=O)[C@H](C(C)C)N1CCc2nnn(Cc3ccc(C)cc3)c2-c2ccccc2S1(=O)=O,1.86% (inactive)
14,O=C(c1ccncc1)N1CC[C@H]2[C@H](CCCN2Cc2ccc(F)cc2)C1,5.55% (inactive)
15,COc1ccc(OC)c(CNC(=O)Cn2nc(C)c3c(C)n(-c4ccc(C)cc4)nc3c2=O)c1,-2.32% (inactive)
16,COc1cc(OC)cc(-c2cc3ccc(F)cc3cn2)c1,8.86% (inactive)
17,CC(=O)O[C@@]1(C(C)=O)CCC2[C@H]3C=C(C)C4=CC(=O)CC[C@@]4(C)C3CC[C@]21C (stereo partly drawn),-4.47% (inactive)
18,CC1CCN(Cc2nc(-c3ccc(Cl)cc3)no2)CC1,0.37% (inactive)
19,CCOC(=O)[C@]12CCCC3=C1N(CCC3)C(=O)[C@@H](CC(=O)N1CCSCC1)C2,-0.16% (inactive)
20,CC(C)Cn1c(N2CCN(C(=O)/C=C/c3ccccc3)CC2)nc2ccccc21,-3.13% (inactive)
21,COc1ccc(C(=O)CSc2nnnn2C)c(OC)c1,1.57% (inactive)
22,O=c1oc(-c2ccccc2NS(=O)(=O)c2ccc(Cl)cc2)nc2ccccc12,0.61% (inactive)
23,O=C(NC(=O)c1ccccc1)Nc1ccccc1O,13.8% (active)
24,CCCNC(=O)Nc1ccc2c(c1)C(=O)N(C)[C@H]1CC[C@H](CC(=O)NCC3CCCCC3)O[C@@H]1CO2,2.46% (inactive)

row,SMILES,activation
1,CC(=O)OC12CCCN(C1)/C(=C/c1ccncc1)C2 (stereo not drawn),-1.43% (inactive)
2,C=CC1=CCN(S(=O)(=O)C(C)(C)C)[C@@H]1CCO,1.1% (inactive)
3,O=[N+]([O-])c1ccc2c(c1)C(N1CCOCC1)/C(=C/C1(O)CCCCC1)O2 (stereo not drawn),-1.36% (inactive)
4,Cc1ccc(NC(=O)c2ccco2)cc1,13.3% (active)
5,Clc1cccc(Cc2c(-c3cccc(Cl)c3)nc3ccc(Cl)cn23)c1,6.04% (inactive)
6,CN1CCc2ccccc2C1Cc1ccccc1NC(=O)c1sc2ccccc2c1Cl (stereo not drawn),5.85% (inactive)
7,CSc1ccc(C=Nn2c(-c3ccc(F)cc3)n[nH]c2=S)cc1,-2.14% (inactive)
8,CC(C)(C)NC(=O)C(c1cccnc1)N(C(=O)c1cnco1)c1ccc(C(C)(C)C)cc1 (stereo not drawn),-4.87% (inactive)
9,Cc1cccc(OCC(=O)Nc2ccc(C(=O)O)cc2NC(=O)COc2cccc(C)c2)c1,-2.94% (inactive)
10,O=c1c2c(nc3n1CCCCC3)sc1c(O)cccc12,12.6% (active)
11,O=C(Nc1ccc2oc(-c3ccccc3F)nc2c1)c1ccco1,14.8% (active)
12,S=C(c1ccc(-c2ccccc2)o1)N1CCCCC1,19.9% (active)
13,O=C(Nc1cccc(Cl)c1)OC1CC2CC1[C@H]1CCCCN1[C@H]2Cc1ccccc1 (stereo partly drawn),-4.33% (inactive)
14,C[C@@H]1CN([C@@H](C)CO)C(=O)c2cccc(NC(=O)Nc3cccc4ccccc34)c2O[C@H]1CN(C)S(=O)(=O)c1ccccc1F,-4.71% (inactive)
15,O=[N+]([O-])c1cc(S(=O)(=O)N2CCCC2)ccc1NN=C1CCCC1,15.3% (active)
16,Nc1ncnc2c1ncn2[C@@H]1O[C@H](C(=O)N[C@@H](CCc2ccccc2)C(=O)NCC(=O)N2CCOCC2)[C@@H](O)[C@H]1O,1.87% (inactive)
17,Cn1c(CNc2nc(-c3ccccc3)cs2)nnc1SCC(=O)c1ccccc1,-0.81% (inactive)
18,Cc1ccc2[nH]c(=O)c(CN(CC3COCCO3)C(=O)Nc3ccccc3C)cc2c1 (stereo not drawn),-1.5% (inactive)
19,COc1ccc(NC2=CC(=S)NC(C)(C)C2)cc1,1.03% (inactive)
20,N#Cc1ccsc1NC(=O)CN1CCCCC1,-0.08% (inactive)
21,Nc1ncc(-c2cc3ccccc3oc2=O)s1,11.9% (active)
22,Cc1ccc(NC(=O)C(=O)NCC2CCN(C(=O)c3cccc([N+](=O)[O-])c3)CC2)cc1,1.22% (inactive)
23,CCCCNc1ccc(C(=O)Nc2cccc(C)n2)cc1[N+](=O)[O-],1.4% (inactive)
24,c1csc(-c2nnc(SCc3nc4ccccc4[nH]3)o2)c1,-0.48% (inactive)

row,SMILES,activation
1,COc1ccc(C(=O)N/N=C(\C)CC(=O)Nc2ccc(Cl)cn2)cc1,0.32% (inactive)
2,CCOc1ccc(N2CC(C(=O)NCc3ccccn3)CC2=O)cc1 (stereo not drawn),-1.47% (inactive)
3,O=C(O)Cn1cnc2c(NCc3ccccc3)ncnc21,1.82% (inactive)
4,O=C(c1cc(C2CCCCN2S(=O)(=O)c2ccccc2)on1)N1CCOCC1 (stereo not drawn),1.09% (inactive)
5,CCCCNC(=O)C[C@H]1C(=O)N(Cc2ccc(OC)cc2)C2=CCCC[C@@]21C(=O)OCC,-2.38% (inactive)
6,N#CCC[C@H]1CC[C@]2(CCCN(Cc3ccc(Cl)cc3)C2)O1,-2.81% (inactive)
7,Cc1cc(F)ccc1N1CCC(N2CCN(C)C(CCO)C2)CC1 (stereo not drawn),1.51% (inactive)
8,CC(=O)Nc1ccc(S(=O)(=O)NC2Cc3ccccc3C2)cc1,-1.12% (inactive)
9,COc1ccc(/C=C/C(=O)OCC(=O)Nc2cccc(Oc3ccccc3)c2)c(OC)c1,2.49% (inactive)
10,O=C(Nc1cc(Cl)cc(Cl)c1)OCCN1CCCC12CCC(c1ccccc1)CC2 (stereo not drawn),-0.4% (inactive)
11,O=C1CC(c2ccc3c(c2)OCO3)N=C2N(CC3CC3)C/C(=C/c3ccccc3)N12 (stereo not drawn),-2.7% (inactive)
12,COCc1cc(N2CCN(C(=O)OC(C)(C)C)C[C@@H]2C)ccc1N1CCN(Cc2ccccc2)[C@H](C)C1,4.83% (inactive)
13,Cc1ccc(OCc2nnc(SC/C=C/c3ccccc3)n2Cc2ccco2)cc1,-2.63% (inactive)
14,Cc1ccc(-c2nnc(-n3nnc4ccccc43)c3ccccc23)cc1,0.07% (inactive)
15,O=C(Nn1cnc2ccccc2c1=O)c1ccc([N+](=O)[O-])cc1Cl,-0.41% (inactive)
16,O=C(/C=C/c1cnc2ccccc2n1)NC1CCCCCC1,11.9% (active)
17,CCCc1cc(C(=O)Nc2ccc(Cl)cn2)cs1,12.9% (active)
18,CC(C)n1c(=O)[nH]c2cc(C(=O)Nc3ccccc3)ccc21,13.3% (active)
19,Cc1c(Br)c([N+](=O)[O-])nn1CC(=O)N1CCN(Cc2ccccc2)CC1,4.33% (inactive)
20,Cc1ccc(NC(=O)c2csc3c2CCCC3)cc1,23% (active)
21,O=C(CSc1nc2ccccc2n1Cc1ccccc1Cl)N/N=C\c1c[nH]c2ccccc12,0.95% (inactive)
22,CC(C)(C)OC(=O)NCCc1ccccc1/C=C/S(=O)(=O)NCc1ccc(F)cc1,0.52% (inactive)
23,CCCCn1nc(C(=O)N2CCc3ccccc32)c2ccccc2c1=O,-0.16% (inactive)
24,O=C(NCCCn1ccnc1)c1cc(-c2ccccc2)on1,46% (active)

row,SMILES,activation
1,Cc1cccc(NC(=O)N(Cc2cc3cc(C)cc(C)c3[nH]c2=O)CC2COCCO2)c1 (stereo not drawn),11.3% (active)
2,Cn1cc(S(=O)(=O)NC(c2ccccc2)c2ccccc2)c(=O)n(C)c1=O,-1.46% (inactive)
3,COc1ccc(C2Nc3ccccc3C(=O)N2c2ccc(Cl)cc2)cc1Cn1cc([N+](=O)[O-])cn1 (stereo not drawn),15.2% (active)
4,Cn1cc[n+](C)c1COc1ccc(C=O)cc1,1% (inactive)
5,C/C(CC(=O)NC(C)(C)C)=N\NC(=O)c1ccco1,12.8% (active)
6,C[C@H](O)[C@@H]1C(=O)N2CCc3c([nH]c4c(-c5ccc6c(c5)OCO6)cccc34)[C@@H]2C[C@@H]1N(C)C(=O)c1ccco1,2.82% (inactive)
7,Nc1c(C(=O)Nc2ccc3c(c2)OCCO3)nnn1Cc1ccccc1,11.1% (active)
8,Cc1ccc(SCCC(=O)NCc2ccccn2)cc1,0.65% (inactive)
9,Cc1ccc(-n2c(SCC(=O)Nc3ccc(S(=O)(=O)Nc4nccs4)cc3)nnc2-c2ccccn2)cc1,-1.35% (inactive)
10,C=C(C)C#CC(Cc1ccccc1)NCC1CC1 (stereo not drawn),1.34% (inactive)
11,CCc1ccc(C(=O)NN=C2CCCCCC2)s1,3.37% (inactive)
12,COc1ccc(-c2cc(-c3nnc(SCC(=O)Nc4cccc5ccccc45)n3N)[nH]n2)cc1,-0.33% (inactive)
13,CN(C(=O)COC(=O)c1cc(=O)[nH]c2ccccc12)C1CCCCC1,6.7% (inactive)
14,C[C@H](C(=O)N(C)c1ccccc1)[C@@H](O)c1ccc2ccccc2c1,-1.62% (inactive)
15,C[C@@H]1ON(C)[C@H]2C[C@H]3c4[nH]c5cccc(-c6ccc7c(c6)OCO7)c5c4CCN3C[C@@H]12,-2.08% (inactive)
16,C=CCN=C1NC(c2ccccc2)C(C(=O)OC)=C(C)N1Cc1ccc(C(F)(F)F)cc1 (stereo not drawn),0.51% (inactive)
17,COc1cccc(CNC(=O)Cn2c(=O)oc3cc(S(=O)(=O)N4CCCCC4)ccc32)c1,-2.85% (inactive)
18,CN(C(=O)CSc1nnc(Nc2ccccc2)s1)C1CCS(=O)(=O)C1 (stereo not drawn),1.71% (inactive)
19,COc1cccc2cc(/C(C)=N/NC(=O)c3ccco3)oc12,4.73% (inactive)
20,O=C(CCS(=O)(=O)c1cccc2nsnc12)N1CCN(c2ccccc2F)CC1,0.1% (inactive)
21,O=C(NCCc1ccc(F)cc1)c1ccc(S(=O)(=O)N2CCCCC2)cc1,-1.32% (inactive)
